Most compounds without a hit are left out; they make up all but 4.7% or so of the library.
SDO1 yeast rescue: sdo1-depleted yeast growth rescue; hit rate 0.21% among 140,000; z-score at 10 µM; S. cerevisiae sdo1-depleted JHY4D growth rescue, OD600 30 h; hits give high values; pdr5 snq2 efflux-pump mutant strain; AID 817;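 active = z-score above 3 at both the 24 hr and the 30 hr optical density reads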;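 also: z-score against mean and SD of all compound wells on the same plate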
PLK1 inh: blocks human PLK1 kinase activity | P53350 | recombinant PLK1 kinase, TR-FRET peptide phosphorylation | inhibition, % at 10 µM | hit rate 0.53% among 97,000 | AID 619;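 active = inhibition of 50% or more in the single-concentration screen; inactive = inhibition below 50%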;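 also: 0% = DMSO max control and 100% = H-89 dihydrochloride min control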
DAT uptake mod: modulates human dopamine transporter uptake under cocaine; LLC-PK1 hDAT cells, [14C]-dopamine uptake with cocaine IC80; actives deviate in either direction; hit rate 1.3% among 110,000; B-score at 10 µM; Q01959;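 active = Z score or B-score, a plate-position-corrected score, falls beyond the plate's 99.7% confidence bounds, in either direction; inactive = both scores lie inside the 99.7% bounds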;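 also: scored against the spread of the other compound wells on the same plate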
Cav32 inh: blocks human Cav3.2 T-type calcium channel; O95180; Cav3.2-expressing cells, Fluo-4 calcium fluorescence FDSS; hits give low values; B-score at 10 µM; hit rate 4% among 100,000;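 active = single-dose well whose peak fluorescence ratio is a statistical outlier from its plate by either plate-standardised score or position-corrected B-score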
Plk1 PBD FP: blocks phosphopeptide binding to human Plk1 polo box domain | P53350 | Plk1 PBD phosphopeptide binding, fluorescence polarization | inhibition, %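 (tested at about 20 µM)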 | hit rate 0.13% among 97,000 | AID 693; in the data active = inhibition above about 34%, passing the limit was not always enough
Pyk2 oligo antag: blocks oligomerization of human Pyk2 in cells | Q14289 | Q293 cells, Pyk2 FERM NanoBiT luminescence; hits give low values | z-score (the deposit names both 25 µM and 10 µM) | hit rate 0.83% among 99,000;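 active = Z-score of -3 or lower, scaled per plate to the spread of control and sample wells; inactive = z-score above -3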;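 also: negative z-score means lost luminescence so less FERM oligomerization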
The depositor's hits bear a star; nt = no result given.

SMILES	SDO1 yeast rescue	PLK1 inh	DAT uptake mod	Cav32 inh	Plk1 PBD FP	Pyk2 oligo antag
CCC(C)(C)NC(=O)C(c1ccc(OC)cc1)N(CC1CCCO1)C(=O)CCC(=O)Nc1cc(C)on1 (stereo not given)	0.73	-3.3	0.85	0.0953	-17.8	0.69
CC1CCCCN1C(=O)/C(=C\c1ccccc1)c1ccccc1 (stereo not given)	-1.15	-5.4	1.67	-2.66	-21.7	-2.06
Cc1ccc(C)c(N2CCN(C(=O)CNS(=O)(=O)c3cccs3)CC2)c1	-0.01	-0.4	1.68*	0.217	21.3	0.69
CCN(CC)c1nc(OCCNC(=O)Nc2ccccc2)nc(N(CC)CC)n1	-1.66	0.4	1.59	-10.3*	10.3	-2.88
C=C1c2ccccc2S(=O)(=O)N(Cc2ccccc2)C1COCc1ccccc1 (stereo not given)	nt	nt	0.914	-2.16	nt	nt
c1ccc(C2=Nn3c(nnc3-c3ccncc3)SC2)cc1	0.43	2.6	-0.178	0.789	7.1	-0.4
CSc1nc(C)cc(C)c1S(=O)(=O)c1ccccc1C	-1.68	-0.6	-1.39	-6.53*	-16.0	-1.23
CCn1c(-c2ccc3ncccc3c2)n[nH]c1=S	0.43	-3.5	3.12*	-0.0124	1.7	1.33
CC1(C)[C@@H](O)CC[C@]2(C)C3C(O)C=C4[C@H]5C[C@@](C)(CO)CC[C@]5(C)CC[C@]4(C)[C@]3(C)CC[C@@H]12 (stereo not given in full)	nt	nt	0.445	-0.115	nt	nt
CC(=O)Nc1cc(OC(C)=O)c2nonc2c1OC(C)=O	nt	4.6	-1.78	1.78	53.6*	-0.26
CCOC(=O)C1CCCN(CC(=O)Nc2c(C(=O)OC)[nH]c3ccc(Cl)cc23)C1 (stereo not given)	-1.98	-2.3	2.92*	-2.37	2.5	-0.84
O=C(NC(Cc1c[nH]c2ccccc12)C(=O)O)c1ccco1 (stereo not given)	1.42	-7.9	-9.52*	0.243	-6.8	0.15
Cc1onc(-c2ccccc2Cl)c1C(=O)OCC(=O)Nc1ccc2c(c1)OCO2	-1.48	nt	-1.06	-6.31*	nt	-1.56
Cc1ccc(C(=O)C(c2ccccc2)N2Cc3ccccc3C2=N)cc1 (stereo not given)	-1.61	nt	nt	nt	nt	nt
CCO[C@@H]1OC(C(=O)NC2CC2)=C[C@H](c2coc3ccccc3c2=O)[C@H]1CCCO	nt	nt	-0.419	-0.0287	nt	nt
CCOC(=O)C1=C(c2ccccc2)N(C)C(=O)NC1c1ccc(OC(F)F)c(OC)c1 (stereo not given)	-0.61	-8.4	1.53	-8.58*	-2.8	-2.99
Cc1nn(CCCC(=O)Nc2sc3c(c2C#N)CCC3)c(C)c1[N+](=O)[O-]	-0.52	-6.7	-0.176	-0.616	-3.8	1.44
CC(=O)c1ccc(N2CCN(C(=O)CCCc3nc4ccccc4s3)CC2)cc1	-0.3	nt	nt	nt	nt	nt
CCCSc1n[nH]c(NC(C)=O)n1	1.43	69.3*	2.67	-0.423	6.7	nt
COc1ccc(NC(=O)CN(c2cccc(C(F)(F)F)c2)S(C)(=O)=O)cc1OC	-0.34	24.2	1.03	-0.318	13.6	0.34
Cc1ccc(C)c(N2C(=O)c3cc(N4CCOCC4)c([N+](=O)[O-])cc3C2=O)c1	0.29	nt	nt	nt	nt	nt
Cc1ccccc1CN(c1ccc(C(=O)Nc2ccccc2C(=O)NCc2ccco2)cc1)S(C)(=O)=O	-0.44	-16.2	0.303	-1.95	-20.2	-3.57*
COC(=O)C1=C2c3[nH]c4ccccc4c3CCN2C(=O)CC1	nt	nt	-0.971	-2.03	nt	nt
c1ccc(Oc2cccc(OCCCCSc3ncccn3)c2)cc1	0.66	-12.9	-0.167	-1.69	-19.3	-3.3*
O=C(Nc1ccc(-c2nc3ccccc3[nH]2)cc1)c1cccc(N2C(=O)CCC2=O)c1	1.34	nt	nt	nt	nt	nt
SMILES	SDO1 yeast rescue	PLK1 inh	DAT uptake mod	Cav32 inh	Plk1 PBD FP	Pyk2 oligo antag
CC(C)CC(=O)NC(NC(=S)Nc1sc2c(c1C#N)CCCC2)C(Cl)(Cl)Cl (stereo not given)	1.98	15.8	-0.971	-5.3*	-30.6	0.13
O=C(NCc1ccco1)c1nnc(Cc2ccc(Cl)cc2)o1	0.45	3.7	2.58*	-0.41	-1.7	nt
Cc1ccc(S(=O)(=O)NC(C)CCc2ccccc2)cc1 (stereo not given)	-0.59	-12.3	1.97	-4.11*	23.6	-0.71
CCOC(=O)C1CCN(C(=O)C2CCN(c3nc4ccc(OC)cc4s3)CC2)CC1	0.61	-11.9	-8.15*	2.02	-1.3	0.28
CCCC(=O)Nc1cc(C(=O)O)ccc1S(=O)(=O)c1ccc(Cl)cc1	0.52	nt	nt	nt	nt	nt
COc1ccc(NC(=O)CSc2nnc(Cc3cccs3)n2-c2ccc(C)cc2)cc1	-0.75	-1.3	1.36	-5.26*	25.2	-2.59
O=C(CSc1nnc(CNc2ccc(F)cc2)o1)N1c2ccccc2Sc2ccccc21	-1.83	-7.9	0.243	-5.49*	-22.1	-0.67
Oc1ccccc1N=Nc1nc(-c2ccccc2)c(-c2ccccc2)[nH]1	-1.33	-10.8	-0.955	-0.364	-25.5	-3.76*
O=C(c1ccc2c3n(nc2c1)-c1ccccc1CO3)N1CCOCC1	nt	nt	1.2	-1.72	nt	nt
O=C(O)c1ccc(COc2ccccc2[N+](=O)[O-])o1	1.94	nt	nt	nt	nt	nt
CC1CC(=O)NN=C1c1ccc(NCCO)c([N+](=O)[O-])c1 (stereo not given)	-0.09	-8.1	-2.61*	0.318	-14.4	0.4
COc1ccc(CCNc2oc(Cc3ccccc3)nc2C#N)cc1OC	-1.32	-3.5	0.752	-1.47	-7.9	1.56
COc1ccc(-n2c(C(C)(C)C)csc2=Nc2c(C)n(C)n(-c3ccccc3)c2=O)cc1	1.24	nt	nt	nt	nt	nt
CCn1cc(C(=O)O)c(=O)c2cc(F)c(N/N=C/c3ccccc3[N+](=O)[O-])cc21	-1.25	nt	nt	nt	nt	nt
CCOC(=O)C1=C(C)NC(C)=C(C(=O)OCC)C1c1ccc(OC)cc1	-0.37	-17.3	1.59	nt	-0.8	-2.41
CC(C)C(c1nnnn1Cc1ccco1)N1CCN(c2cccc(Cl)c2)CC1 (stereo not given)	-2.35	-9.1	0.0857	-3.76*	-3.1	-0.51
O=C(COC(=O)c1ccccc1C(=O)c1ccc(Cl)cc1)NC(c1ccccc1)c1ccccc1	-0.76	nt	nt	nt	nt	nt
CCOc1ccc(-c2nnc(-c3ccccc3)o2)cc1	-0.64	-1.0	-0.436	-2.87*	-14.8	0.35
CCc1nnc(NC(=O)CSc2nnc(Cc3ccccc3)o2)s1	1.53	-7.6	-0.67	3.85*	-25.0	0.26
N#CCCn1cc(C(CC(=O)c2ccc(Br)cc2)C(=O)O)c2ccccc21 (stereo not given)	-0.32	55.9*	-0.274	-0.22	-9.7	nt
COCCN=c1scc(-c2cccs2)n1/N=C/c1ccc(O)c(O)c1O	-0.12	nt	nt	nt	nt	nt
